Results filed as inconclusive are left out. Where a call stands in place of a potency, no number is given. Active and inactive are the calls of the source. Unless noted, calls follow the shape of the dose curve; as a rule, active = well fitted curve in the direction sought with a large enough effect; inconclusive = small, poorly fitted or top-dose-only effect, or another doubt; inactive = no such curve, though single readings can be large; an effect the other way counts as inactive or inconclusive.
Key:
[1] = Validation screen for small molecules that induce genotoxicity in human embryonic kidney (HEK293T) cells expressing luciferase-tagged ELG1 (AID 493106); also: potency is read from the fitted curve at half-maximal effect
Procedure, shortened: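 HEK293T cells expressing luciferase-tagged ELG1 were exposed to compound or DMSO vehicle for 16 hr at 37 °C, 5% CO2. Genotoxic stress raises ELG1 levels, so increased luciferase signal after ONE-Glo addition and 30 min at room temperature marks hits.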

[2] = target: ATPase family AAA domain-containing protein 5 (Homo sapiens) (UniProt Q96QE3); assay: Validation screen for small molecules that inhibit ELG1-dependent DNA repair in human embryonic kidney (HEK293T) cells expressing luciferase-tagged ELG1 (AID 493107);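 also: cells co-treated with the DNA-damaging agent 5-fluorouridine alongside compound; series mostly up to about 46 µM; inhibitors lower the ELG1-luciferase luminescence signal; nearly all actives have a fitted effect of over 70% in size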
ATPase family AAA domain-containing protein 5 (Homo sapiens), sequence (Q96QE3 whole entry, looked up, the tested form may be a part): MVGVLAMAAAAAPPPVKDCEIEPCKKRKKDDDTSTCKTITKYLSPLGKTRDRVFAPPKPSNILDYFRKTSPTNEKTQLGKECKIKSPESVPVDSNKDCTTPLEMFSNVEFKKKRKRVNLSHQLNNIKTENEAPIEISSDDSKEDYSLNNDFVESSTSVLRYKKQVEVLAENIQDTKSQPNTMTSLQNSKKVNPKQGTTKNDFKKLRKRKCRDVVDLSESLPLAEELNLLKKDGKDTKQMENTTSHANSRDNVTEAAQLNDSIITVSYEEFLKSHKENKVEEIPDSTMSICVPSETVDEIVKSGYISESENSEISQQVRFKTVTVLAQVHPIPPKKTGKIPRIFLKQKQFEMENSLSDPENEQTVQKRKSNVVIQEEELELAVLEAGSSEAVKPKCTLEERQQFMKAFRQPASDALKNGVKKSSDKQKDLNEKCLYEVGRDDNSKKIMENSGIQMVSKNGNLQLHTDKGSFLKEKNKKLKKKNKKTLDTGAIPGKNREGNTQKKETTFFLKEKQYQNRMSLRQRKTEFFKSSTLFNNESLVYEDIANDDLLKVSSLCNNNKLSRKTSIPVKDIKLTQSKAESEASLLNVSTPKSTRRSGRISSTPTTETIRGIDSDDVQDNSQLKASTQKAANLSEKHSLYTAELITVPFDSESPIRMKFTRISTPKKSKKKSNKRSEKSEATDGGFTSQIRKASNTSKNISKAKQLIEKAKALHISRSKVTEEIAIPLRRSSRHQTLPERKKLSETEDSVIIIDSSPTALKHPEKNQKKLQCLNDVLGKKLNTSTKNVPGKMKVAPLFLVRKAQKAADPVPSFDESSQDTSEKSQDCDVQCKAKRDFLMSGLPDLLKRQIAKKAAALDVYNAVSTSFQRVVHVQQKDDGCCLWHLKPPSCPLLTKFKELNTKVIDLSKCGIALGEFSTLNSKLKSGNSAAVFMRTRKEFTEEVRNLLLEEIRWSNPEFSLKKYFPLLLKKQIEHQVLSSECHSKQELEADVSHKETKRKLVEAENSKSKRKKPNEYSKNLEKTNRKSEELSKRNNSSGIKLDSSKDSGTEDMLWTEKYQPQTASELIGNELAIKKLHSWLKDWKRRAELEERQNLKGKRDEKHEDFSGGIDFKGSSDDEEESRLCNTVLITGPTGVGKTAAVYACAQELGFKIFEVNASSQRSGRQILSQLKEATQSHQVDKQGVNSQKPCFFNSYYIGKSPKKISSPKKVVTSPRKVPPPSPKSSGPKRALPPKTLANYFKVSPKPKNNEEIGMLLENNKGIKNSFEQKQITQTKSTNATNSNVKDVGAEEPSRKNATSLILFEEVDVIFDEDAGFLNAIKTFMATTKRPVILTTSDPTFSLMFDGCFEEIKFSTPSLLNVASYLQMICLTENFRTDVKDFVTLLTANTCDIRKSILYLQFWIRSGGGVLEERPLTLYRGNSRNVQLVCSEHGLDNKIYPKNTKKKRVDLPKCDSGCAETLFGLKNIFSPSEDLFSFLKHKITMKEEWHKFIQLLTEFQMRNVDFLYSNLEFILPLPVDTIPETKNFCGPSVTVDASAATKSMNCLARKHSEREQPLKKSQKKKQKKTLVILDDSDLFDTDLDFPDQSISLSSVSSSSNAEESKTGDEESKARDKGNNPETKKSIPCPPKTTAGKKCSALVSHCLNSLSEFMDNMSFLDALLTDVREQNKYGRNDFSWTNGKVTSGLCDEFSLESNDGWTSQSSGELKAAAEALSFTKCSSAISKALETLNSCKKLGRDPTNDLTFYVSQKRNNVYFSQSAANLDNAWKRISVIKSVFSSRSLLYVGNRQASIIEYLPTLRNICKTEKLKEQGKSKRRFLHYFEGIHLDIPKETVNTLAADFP
Procedure, shortened: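 HEK293T cells expressing luciferase-tagged ELG1 were co-treated with 5-fluorouridine and compound or DMSO for 16 hr at 37 °C, 5% CO2. Luciferase activity was then read with ONE-Glo after 30 min at room temperature; suppressed signal indicates blocked ELG1 function.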

[3] = target: Thyrotropin-releasing hormone receptor (Homo sapiens) (UniProt P34981); assay: qHTS for Small Molecule Agonists and Allosteric Enhancers of Human TRH Receptor: Validation Screen for Agonists (AID 493127;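 active = calcium activation more than 3 SD above the typical response in the agonist read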;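 also: intracellular calcium rise by fluo-8 fluorescence before TRH EC20 addition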); settings: TRH receptor agonist cell assay; at 2 µM; stronger effect = higher value
Thyrotropin-releasing hormone receptor (Homo sapiens), sequence (P34981 whole entry, looked up): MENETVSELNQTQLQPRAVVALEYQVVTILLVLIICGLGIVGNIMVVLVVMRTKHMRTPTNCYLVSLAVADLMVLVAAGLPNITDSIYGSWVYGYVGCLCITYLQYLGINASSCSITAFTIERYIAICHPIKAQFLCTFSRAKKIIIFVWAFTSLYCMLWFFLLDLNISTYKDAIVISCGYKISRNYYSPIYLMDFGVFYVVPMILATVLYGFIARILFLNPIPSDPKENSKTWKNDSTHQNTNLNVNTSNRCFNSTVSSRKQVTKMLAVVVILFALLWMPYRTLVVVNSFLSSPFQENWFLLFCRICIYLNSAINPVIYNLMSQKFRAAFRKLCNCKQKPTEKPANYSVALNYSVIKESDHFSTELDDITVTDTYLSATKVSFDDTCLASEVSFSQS
Procedure, shortened: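 TRHR-expressing cells were plated overnight in serum-containing medium, then loaded with fluo-8 calcium dye at room temperature for 30 min–1.5 h. After a 10 s baseline, compound was pin-transferred and calcium fluorescence (ex 480/em 530) read kinetically for agonist response.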

[4] = qHTS for Inhibitors of Cell Surface uPA Generation: Validation Assay (AID 493164);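 also: RAW 264.7 macrophage cells exposed to compound for 18 h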
Procedure, shortened: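 RAW 264.7, 4000 cells/well, o/n plating; cpd 7-pt 1:5 dilution 2.45 nM–38.3 uM final; 18 h, 37 C/5% CO2; ATP-Lite, 5 s luminescence exposure.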

[5] = Validation screen for small molecules that induce DNA re-replication in SW480 colon adenocarcinoma cells (AID 504364)
Procedure, shortened: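 SW480 cells seeded at 250 per well were exposed to compound or DMSO for 48 hr at 37 C, 5% CO2, then stained with Hoechst for 40 min. DNA content per nucleus was imaged (405 nm ex, 500-530 nm em).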

[6] = target: Peptidyl-prolyl cis-trans isomerase NIMA-interacting 1 (Homo sapiens) (UniProt Q13526); assay: qHTS Validation Assay to Find Inhibitors of Pin1 (AID 504536; active = well fitted inhibition curve with a large enough effect in the polarisation, with a control signal flat, not every such curve was filed as active; the % refers to the polarisation)
Peptidyl-prolyl cis-trans isomerase NIMA-interacting 1 (Homo sapiens), sequence (Q13526 whole entry, looked up): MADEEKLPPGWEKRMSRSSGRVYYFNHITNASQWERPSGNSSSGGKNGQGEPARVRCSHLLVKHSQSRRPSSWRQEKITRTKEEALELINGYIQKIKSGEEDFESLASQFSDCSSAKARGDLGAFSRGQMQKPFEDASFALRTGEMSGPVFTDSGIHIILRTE
Procedure, shortened: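 Fluorescence polarization competition: compounds (titration) displace HiFluor-488-labeled Pin1-1b peptide from Pin1 (0.3 uM final) in pH 7.5 HEPES buffer with DTT, 10 min at room temperature; %Activity normalized to no-enzyme wells, curves fitted.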

[7] = target: Phosphoglycerate kinase, glycosomal (Trypanosoma brucei brucei) (UniProt P07378); assay: qHTS Validation Assay to Find Inhibitors of Phosphoglycerate Kinase (AID 504547)
Procedure, shortened: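 Inhibition of the enzyme is judged by a Kinase-Glo Plus luminescent signal following a one-hour incubation at room temperature. Because 1,3-BPG is unstable, it is made in situ by GAPDH at 100nM final; no-PGK wells define the baseline.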

[8] = target: phosphoglycerate mutase (Leishmania major) (UniProt Q4Q090); assay: qHTS Validation Assay to Find Inhibitors of Phosphoglycerate Mutase (AID 504548);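 also: end-point luminescence from Kinase-GloPlus after the PGAM reaction; series mostly up to about 58 µM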
phosphoglycerate mutase (Leishmania major), sequence (Q4Q090 1-553): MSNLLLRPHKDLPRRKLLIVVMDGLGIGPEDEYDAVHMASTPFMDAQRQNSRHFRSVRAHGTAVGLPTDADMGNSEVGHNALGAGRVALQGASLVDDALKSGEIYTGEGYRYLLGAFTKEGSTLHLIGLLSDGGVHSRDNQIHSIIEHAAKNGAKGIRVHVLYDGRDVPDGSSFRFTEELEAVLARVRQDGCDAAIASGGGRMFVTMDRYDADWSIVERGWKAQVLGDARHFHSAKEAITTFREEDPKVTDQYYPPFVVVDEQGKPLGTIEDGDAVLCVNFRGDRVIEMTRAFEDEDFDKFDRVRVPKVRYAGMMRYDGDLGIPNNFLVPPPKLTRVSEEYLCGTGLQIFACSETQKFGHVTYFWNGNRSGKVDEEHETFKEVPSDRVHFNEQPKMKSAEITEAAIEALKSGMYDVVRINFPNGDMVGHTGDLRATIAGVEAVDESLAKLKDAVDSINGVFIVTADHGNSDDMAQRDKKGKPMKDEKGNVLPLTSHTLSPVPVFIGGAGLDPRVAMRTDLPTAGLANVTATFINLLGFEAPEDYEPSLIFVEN
Procedure, shortened: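 L. major PGAM (1.25nM final) was added to substrate buffer and pinned compound, incubated 45 minutes at room temperature, then Kinase-GloPlus added; luminescence read after 10 minutes. Buffer: 100 mM TEA pH 7.6, 5 mM MgCl2, 0.01% Tween-20.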

[9] = target: Ubiquitin carboxyl-terminal hydrolase 1 (Homo sapiens) (UniProt O94782); assay: Inhibitors of USP1/UAF1: Pilot qHTS (AID 504865);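 also: rhodamine fluorescence freed from ubiquitin-rhodamine substrate followed over time; top concentration of the series differs between compounds; nearly all actives have a fitted effect of over 35% in size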
Ubiquitin carboxyl-terminal hydrolase 1 (Homo sapiens), sequence (O94782 whole entry, looked up): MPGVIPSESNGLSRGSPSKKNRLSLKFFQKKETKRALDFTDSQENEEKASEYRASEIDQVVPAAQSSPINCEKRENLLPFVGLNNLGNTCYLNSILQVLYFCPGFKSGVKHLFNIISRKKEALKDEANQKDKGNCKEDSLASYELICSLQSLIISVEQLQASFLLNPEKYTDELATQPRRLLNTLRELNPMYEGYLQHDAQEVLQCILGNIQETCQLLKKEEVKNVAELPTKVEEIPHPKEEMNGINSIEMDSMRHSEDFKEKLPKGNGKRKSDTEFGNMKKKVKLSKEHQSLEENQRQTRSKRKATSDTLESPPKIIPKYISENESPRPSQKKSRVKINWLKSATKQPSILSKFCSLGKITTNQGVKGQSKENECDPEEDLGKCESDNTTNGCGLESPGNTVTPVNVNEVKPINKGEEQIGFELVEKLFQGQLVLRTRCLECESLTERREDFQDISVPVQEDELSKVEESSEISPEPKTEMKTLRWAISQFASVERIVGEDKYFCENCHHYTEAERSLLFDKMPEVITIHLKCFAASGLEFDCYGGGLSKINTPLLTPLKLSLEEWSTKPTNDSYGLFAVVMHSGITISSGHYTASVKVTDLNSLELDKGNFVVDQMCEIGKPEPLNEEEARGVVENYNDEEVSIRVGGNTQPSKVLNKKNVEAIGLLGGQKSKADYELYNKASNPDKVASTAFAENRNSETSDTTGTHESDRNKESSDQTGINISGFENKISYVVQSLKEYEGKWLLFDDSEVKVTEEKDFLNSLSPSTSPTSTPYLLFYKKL
Procedure, shortened: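 1nM USP1/UAF1 + cpd, 15 min RT; start w/ Ub-Rho 150nM final; kinetic FL 480/540 nm, 6 reads q60 s. Buffer 50mM HEPES pH 7.8, 0.5mM EDTA, 1mM TCEP, 0.01% Tween-20, 0.1 mg/ml BSA.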

[10] = qHTS for Inhibitors of ATXN expression: Validation of Cytotoxic Assay (AID 588349)
Procedure, shortened: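 HEK293 cells were dosed with titrated compounds for 72 hr at 37 degrees C. Viability was read by CellTiter Glo luminescence, with intracellular ATP as the marker of cell survival.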

[11] = qHTS for Inhibitors of ATXN expression: Validation (AID 588378); also: series mostly up to about 57 µM; nearly all actives have a fitted effect of over 75% in size
Procedure, shortened: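 Cells: HEK293-ATXN2-FFLuc, phenol-red free DMEM, 2 h attachment. Compound pin-transfer, 24 h, 37 degrees C, 5% CO2. CellTiter-Fluor 30 min, Ex405/Em525; Bright-Glo 5 min, luminescence 2 s exposure.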

[12] = target: DNA dC->dU-editing enzyme APOBEC-3G (Homo sapiens) (UniProt Q9HC16); assay: qHTS for inhibitors of Vif-A3G interactions: Validation (AID 588379)
Procedure, shortened: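 HeLa cells stably expressing Vif and A3G-eYFP, 700 cells/well, incubated overnight at 37 deg C, then exposed to compound overnight at 37 deg C. Inhibition of Vif-mediated degradation read as increased yellow fluorescence (Ex 488/Em 500-530) by laser-scanning cytometry.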

[13] = target: Estrogen receptor (Homo sapiens) (UniProt P03372); assay: qHTS assay for small molecule antagonists of estrogen receptor alpha signaling (AID 588513; active = well fitted curve in the direction sought with a large enough effect in the signal ratio, with a control signal flat, not every such curve was filed as active; the % refers to the signal ratio)
Estrogen receptor (Homo sapiens), sequence (P03372 whole entry, looked up): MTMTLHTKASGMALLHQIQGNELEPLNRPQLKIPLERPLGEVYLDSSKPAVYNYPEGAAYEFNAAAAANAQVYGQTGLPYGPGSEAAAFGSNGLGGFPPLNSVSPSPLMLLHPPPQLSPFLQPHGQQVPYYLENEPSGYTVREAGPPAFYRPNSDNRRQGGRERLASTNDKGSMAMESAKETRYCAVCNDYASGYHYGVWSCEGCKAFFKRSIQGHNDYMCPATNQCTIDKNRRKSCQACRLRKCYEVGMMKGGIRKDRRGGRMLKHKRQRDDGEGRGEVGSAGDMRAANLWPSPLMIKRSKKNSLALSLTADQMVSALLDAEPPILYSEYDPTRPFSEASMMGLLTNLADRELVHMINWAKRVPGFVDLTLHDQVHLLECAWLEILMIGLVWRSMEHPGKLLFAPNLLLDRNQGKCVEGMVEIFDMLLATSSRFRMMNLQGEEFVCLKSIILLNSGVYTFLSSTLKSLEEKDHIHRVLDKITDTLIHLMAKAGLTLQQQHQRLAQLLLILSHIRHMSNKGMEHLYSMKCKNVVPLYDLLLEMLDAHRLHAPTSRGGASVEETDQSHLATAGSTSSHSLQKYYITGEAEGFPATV
Procedure, shortened: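 Beta-lactamase reporter, antagonist mode, HEK 293 GripTite cells; 0.5nM E2 stimulus, 18 h, 37 C; CCF4 dye 2 h RT; fluorescence. IC50 and efficacy from Hill fits, normalized to E2 and DMSO.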

[14] = target: Estrogen receptor (Homo sapiens) (UniProt P03372); assay: qHTS assay for small molecule agonists of estrogen receptor alpha signaling (AID 588514; calls by dose curve; also: nearly all actives have a fitted effect of over 70% in size)
Procedure, shortened: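 ER-alpha-UAS-bla GripTite HEK 293 cells in medium with 2% charcoal/dextran-treated FBS were treated with compound titrations at 37 C for 18 hrs; beta-lactamase reporter read by CCF4 fluorescence after 2 hrs at RT.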

[15] = target: Bile acid receptor (Homo sapiens) (UniProt Q96RI1); assay: qHTS assay for small molecule antagonists of farnesoid X receptor signaling (AID 588526; calls by dose curve)
Procedure, shortened: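 Beta-lactamase reporter antagonist mode: HEK293T FXR-UAS-bla cells, titrated compound, CDCA stimulation, 16 h 37 C, CCF4 dye 2 h RT. Data normalized to CDCA 50 uM and DMSO; Hill-fit IC50.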

[16] = Nrf2 qHTS screen for inhibitors: Validation (AID 493153; active = well fitted inhibition curve with a large enough effect in the main read-out, with a control signal flat, not every such curve was filed as active); settings: Potency: luciferase luminescence; viability change: measured here: cytotoxicity max response
Procedure, shortened: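 A549 cells carrying an ARE-driven firefly luciferase reporter, in 5% FBS OPTI-MEM, were treated with compounds in concentration-response for 18-24 h at 37°C. Viability was read by CellTiter-Fluor fluorescence, then Nrf2 activity by luciferase luminescence.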

[17] = target: Galactokinase (Homo sapiens) (UniProt P51570); assay: qHTS Validation Assay for Inhibitors of Human Galactokinase (GALK) (AID 493189)
Galactokinase (Homo sapiens), sequence (P51570 whole entry, looked up): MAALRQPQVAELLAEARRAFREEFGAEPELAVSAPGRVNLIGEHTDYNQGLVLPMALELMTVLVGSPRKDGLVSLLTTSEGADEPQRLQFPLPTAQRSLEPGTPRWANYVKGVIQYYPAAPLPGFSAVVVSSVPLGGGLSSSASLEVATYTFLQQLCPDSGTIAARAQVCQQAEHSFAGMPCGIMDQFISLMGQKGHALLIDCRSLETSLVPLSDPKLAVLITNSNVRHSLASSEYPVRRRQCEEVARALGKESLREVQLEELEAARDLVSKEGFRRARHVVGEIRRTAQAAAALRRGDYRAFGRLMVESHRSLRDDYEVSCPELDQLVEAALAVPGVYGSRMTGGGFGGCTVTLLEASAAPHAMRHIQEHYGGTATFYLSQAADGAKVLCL
Procedure, shortened: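 Luminescence from leftover ATP (Kinase-Glo Plus, 10 min) served as read-out after a 1 h room-temperature reaction of 5 nM GALK, 100 uM galactose and 35 uM ATP at pH8.0.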

Row | Compound | Potency [1] | Potency [2] | activation [3] | outcome [4] | outcome [5] | outcome [6] | outcome [7] | outcome [8] | Potency [9] | Potency [10] | Potency [11] | outcome [12] | outcome [13] | Potency [14] | outcome [15] | Potency [16] | viability change [16] [%] | outcome [17]
1 | CN=C(NC#N)NCCSCc1nc[nH]c1C | inactive | inactive | 1.12% (inactive) | inactive | inactive | inactive | inactive | inactive | inactive | inactive | inactive | inactive | inactive | inactive | inactive |  |  | 
2 | Cc1nc2c([nH]1)c(=O)n(C)c(=O)n2Cc1ccco1 | inactive |  | 0.812% (inactive) | inactive | inactive |  | inactive | inactive | inactive | inactive | inactive |  |  |  |  | inactive | -1.43 | inactive
3 | COc1cc(C(=O)OCCCN2CCCN(CCCOC(=O)c3cc(OC)c(OC)c(OC)c3)CC2)cc(OC)c1OC | 16.4 µM (active) |  | 0.688% (inactive) | inactive | inactive | inactive | inactive | inactive | inactive |  | inactive | inactive |  |  |  | inactive | -0.03 | inactive
4 | Cc1cccc(C)c1NC(=O)C(C)N (stereo not drawn) | inactive | inactive |  | inactive |  | inactive | inactive | inactive | inactive | inactive | inactive |  |  |  |  | inactive | 3.48 | 
5 | Brc1c(NC2=NCCN2)ccc2nccnc12 | inactive | inactive |  | inactive | inactive | inactive | inactive | inactive | inactive | inactive | inactive | inactive |  |  |  | inactive | -1.27 | inactive
6 | NC(N)=NC(=O)Cc1c(Cl)cccc1Cl | inactive | inactive | 1.44% (inactive) | inactive | inactive | inactive | inactive | inactive | inactive | inactive | inactive | inactive |  |  |  |  |  | 
7 | C[C@]12C=CC(=O)C=C1CC[C@H]1[C@@H]3C[C@@H](O)[C@](O)(C(=O)CO)[C@@]3(C)C[C@H](O)[C@@]12F | inactive | inactive |  | inactive | inactive | inactive | inactive | inactive | inactive | inactive | inactive |  | inactive | inactive |  |  |  | inactive
8 | CC1=NS(=O)(=O)c2cc(Cl)ccc2N1 | inactive | inactive |  | inactive | inactive |  | inactive | inactive | inactive | inactive | inactive | inactive |  |  |  | inactive | 3.36 | 
9 | COCCc1ccc(OCC(O)CNC(C)C)cc1 (stereo not drawn) | inactive | inactive |  | inactive | inactive |  | inactive | inactive | inactive | inactive | inactive |  |  |  |  | inactive | -2.79 | 
10 | C[C@@H](O)[C@H]1C(=O)N2C(C(=O)O)=C(SCCN=CN)C[C@H]12 | inactive | inactive |  | inactive |  |  | inactive | inactive | inactive | inactive | inactive |  |  |  |  | inactive | -3.32 | 
11 | CN(C)[C@@H]1C(=O)C(C(N)=O)=C(O)[C@@]2(O)C(=O)C3=C(O)c4c(O)ccc(Cl)c4[C@@H](O)[C@H]3C[C@@H]12 | inactive | inactive |  | inactive |  |  | inactive | inactive | inactive | inactive | inactive |  |  |  |  | inactive | 4.27 | 
